Bioassay records deposited in PubChem by Johns Hopkins Ion Channel Center.
Rows were chosen to be rich in hits. Some 3.5% of all compounds tested hit in one or more screens of this group.
TMEM16A inh: blocks the mouse calcium-activated chloride channel TMEM16A; HEK293 TMEM16A/YFP iodide influx fluorescence, ionomycin; actives 1.2% (n = 310,000); AID 588511; normalized B-score (activity score, 25-100; higher = stronger inhibition) at 10 µM;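 active = ratio plate-corrected score three or more library SD toward inhibition, starting fluorescence score within five deviations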;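 note: score derived from kinetic fluorescence span divided by baseline fluorescence per well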
KCNK9 inh-1: human KCNK9 channel inhibition | B-score at 10 µM | AID 488922 | HEK293 KCNK9, FluxOR thallium flux fluorescence; stronger effect = lower value | actives 1.2% (n = 310,000) | Q9NPC2;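 active = ratio B-score over 3 SD below the library mean, with starting fluorescence within 5 SD of its mean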;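 note: negative B-score means less thallium flux so channel inhibition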
Kir21 inh: inhibitors of mouse Kir2.1 inward-rectifier potassium channel | B-score at 10 µM | AID 1672 | actives 0.85% (n = 310,000) | HEK293-Kir2.1, FluxOR thallium flux fluorescence; stronger effect = lower value | P35561;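 active = fluorescence ratio B-score at or below minus 3 SD of library scores, with starting-brightness B-score within 2 SD, cut at about -4.2 in these data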;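 note: channel flux triggered by added potassium and thallium sulfate stimulus; B-score of peak minus minimum fluorescence over baseline after thallium stimulus; more negative B-score means stronger Kir2.1 block with less thallium influx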
KCNK3 inh: human KCNK3 channel inhibition, primary screen | CHO-KCNK3 thallium flux, FluxOR fluorescence; stronger effect = lower value | B-score at 10 µM | actives 0.84% (n = 340,000) | O14649;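 active = B-score under library mean minus 4 SD, starting fluorescence ratio at most library mean plus 5 SD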;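 note: more negative B-score means stronger inhibition of thallium flux through KCNK3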
ANO1 activ: mouse TMEM16A channel activation, primary screen. Q8BHY3. HEK293 TMEM16A/YFP-H148Q/I152L, iodide quench fluorescence; stronger effect = lower value. B-score at 10 µM. actives 0.3% (n = 340,000);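 active = fluorescence-ratio B-score plate-corrected deviation score at least 3 library SD below zero, with starting fluorescence score within 5 deviations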;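 note: channel opened by trigger with iodide after compound preincubation; score built on the fluorescence ratio of max minus min over baseline; more negative score means more quench and so TMEM16A activation or potentiation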
hERG ctr: hERG (human) inhibition as Kir2.1 counter-screen. shares compounds with Kir21 inh. hERG-expressing cells, thallium flux. inhibition, % at 10 µM. actives 20% (n = 320);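 note: host cells are CHO cells stably expressing hERG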
Target sequence (Q12809 whole entry, looked up): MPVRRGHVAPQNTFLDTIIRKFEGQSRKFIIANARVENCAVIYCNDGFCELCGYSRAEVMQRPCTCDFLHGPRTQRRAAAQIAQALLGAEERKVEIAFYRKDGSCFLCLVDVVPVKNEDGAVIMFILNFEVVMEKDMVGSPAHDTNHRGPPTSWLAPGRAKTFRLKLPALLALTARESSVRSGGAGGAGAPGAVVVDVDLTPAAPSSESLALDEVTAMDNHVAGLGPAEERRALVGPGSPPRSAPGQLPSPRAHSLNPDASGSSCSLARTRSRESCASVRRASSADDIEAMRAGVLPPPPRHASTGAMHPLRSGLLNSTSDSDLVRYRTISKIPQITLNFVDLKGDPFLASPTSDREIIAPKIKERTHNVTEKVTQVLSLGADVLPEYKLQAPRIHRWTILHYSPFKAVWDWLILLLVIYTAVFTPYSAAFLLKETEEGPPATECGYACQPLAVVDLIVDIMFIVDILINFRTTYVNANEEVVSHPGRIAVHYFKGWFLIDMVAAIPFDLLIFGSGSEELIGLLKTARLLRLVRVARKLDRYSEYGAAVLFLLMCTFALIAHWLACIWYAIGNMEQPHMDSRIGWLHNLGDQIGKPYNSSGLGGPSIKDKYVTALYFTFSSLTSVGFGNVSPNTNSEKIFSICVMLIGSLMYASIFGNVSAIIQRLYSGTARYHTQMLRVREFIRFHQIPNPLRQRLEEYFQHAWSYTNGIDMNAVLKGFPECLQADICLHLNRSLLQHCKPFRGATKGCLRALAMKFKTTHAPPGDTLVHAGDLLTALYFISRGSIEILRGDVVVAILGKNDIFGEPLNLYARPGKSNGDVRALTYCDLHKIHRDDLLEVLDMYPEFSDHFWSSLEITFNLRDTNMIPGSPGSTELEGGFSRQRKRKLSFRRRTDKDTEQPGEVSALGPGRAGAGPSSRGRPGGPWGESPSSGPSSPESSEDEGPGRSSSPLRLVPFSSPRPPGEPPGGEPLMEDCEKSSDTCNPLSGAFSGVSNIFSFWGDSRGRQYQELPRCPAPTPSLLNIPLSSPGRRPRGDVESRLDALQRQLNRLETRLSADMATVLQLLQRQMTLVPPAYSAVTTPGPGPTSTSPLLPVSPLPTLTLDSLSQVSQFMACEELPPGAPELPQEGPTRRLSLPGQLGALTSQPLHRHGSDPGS
KCNK9 inh-2: human KCNK9 off-target activity of Kir2.1 blockers. shares compounds with Kir21 inh. KCNK9-expressing cells, ion flux inhibition. inhibition, % at 10 µM. actives 5% (n = 320). AID 2329
Kir2-1 patch inh: inhibitors of mouse Kir2.1 potassium channel; actives 71% (n = 320); inhibition, % at 25 µM; Kir2.1 cells, automated patch-clamp current inhibition; shares compounds with Kir21 inh
* hit, by the source's call; i = inactive; x = no result shown. Unless noted, the rule behind the calls is not given here.

SMILES	TMEM16A inh	KCNK9 inh-1	Kir21 inh	KCNK3 inh	ANO1 activ	others
Cc1ccc(S(=O)(=O)N2CCCOC2CNC(=O)C(=O)NCCCn2ccnc2)cc1 (configuration not stated)	i	i	-0.05	i	i
C[N+]1(CC(O)COCC2COc3ccccc3O2)CCOCC1 (configuration not stated)	i	i	0.26	i	i
CCN(c1ccccc1)S(=O)(=O)c1ccc(F)cc1	i	i	-6.2*	i	i	hERG ctr=i;KCNK9 inh-2=i;Kir2-1 patch inh=37%*
COc1ccc(CNCc2cccc(Oc3ccccc3)c2)cc1	i	i	-14*	i	i	hERG ctr=i;KCNK9 inh-2=i;Kir2-1 patch inh=85%*
CCOc1cc(C)c(Cl)cc1S(=O)(=O)NCc1ccco1	i	i	-8*	i	i	hERG ctr=i;KCNK9 inh-2=i;Kir2-1 patch inh=31%*
CC(=O)c1ccc(C(=O)N2CCCC(C(=O)c3cc(F)ccc3F)C2)s1 (configuration not stated)	i	i	2	i	i
OC1CCN(Cc2cccc3ccccc23)CC1	i	i	-2.7	i	i
O=C1CC(c2cccc([N+](=O)[O-])c2)c2ccc3ccccc3c2N1 (configuration not stated)	25*	i	1	i	i
Cc1cccn2c(=O)c3cc(S(=O)(=O)c4ccc(Br)cc4)c(=N)n(C4CCCC4)c3nc12	i	i	1.1	i	i	hERG ctr=i;KCNK9 inh-2=i;Kir2-1 patch inh=i
Cc1c(NC(=O)COC(=O)c2ccc(Br)o2)c(=O)n(-c2ccccc2)n1C	i	i	1.8	i	i	hERG ctr=i;KCNK9 inh-2=i;Kir2-1 patch inh=i
Clc1ccc(OCCOCCNCc2ccccc2)cc1Cl	i	i	-8.7*	i	i	hERG ctr=51%*;KCNK9 inh-2=i;Kir2-1 patch inh=42%*
COc1ccc(CN(C)CC(O)COC(c2ccccc2)c2ccccc2)c(OC)c1OC (configuration not stated)	i	i	-6*	i	i	hERG ctr=69%*;KCNK9 inh-2=i;Kir2-1 patch inh=i
O=C(Nc1cccc(NC(=O)c2ncn[nH]2)c1)c1cccc(Cl)c1	i	i	-0.07	i	i
O=C(NCCS(=O)(=O)c1ccc(Br)cc1)c1ccccc1	i	i	-1.6	i	i
COc1ccc(C(=O)Nc2ccccc2N2CCCC2)cc1	i	i	0.5	i	i
Cc1cccc(NC(=O)CN2CCN(C(=O)CN3C(=O)NC4(CC(C)CC(C)(C)C4)C3=O)CC2)c1C (configuration not stated)	x	x	x	i	i
Cc1ccc(S(=O)(=O)N2CCC(=O)N(C(COCc3cccc(C(F)(F)F)c3)Cc3ccccc3)CC2)cc1 (configuration not stated)	i	i	0.95	i	-19*
COCCCNC(=S)NNC(=O)c1cc(Cl)c(O)c(Cl)c1	i	i	0.67	i	i
CCCCN(CCCNC(=O)CN1C(=O)COc2ccc(S(=O)(=O)N3CCC(C)CC3)cc21)Cc1ccccc1	i	i	-5.7*	i	i	hERG ctr=i;KCNK9 inh-2=i;Kir2-1 patch inh=i
Nc1nc(C2CC2)c(Sc2sc(N)nc2C2CC2)s1	i	i	-8.2*	i	i	hERG ctr=i;KCNK9 inh-2=i;Kir2-1 patch inh=6.1%*
CCOC(=O)c1ccccc1NC(=O)C1CC(=O)N(C2CCCC2)C1 (configuration not stated)	x	x	x	i	x
CCOc1cc(/C=N/O)ccc1OS(=O)(=O)c1ccc(C)cc1	i	i	-7.5*	i	i	hERG ctr=i;KCNK9 inh-2=i;Kir2-1 patch inh=6.7%*
CCc1cc2cc(OC)ccc2nc1SCC(=O)NNC(=O)c1ccco1	i	i	0.85	i	i
CCc1nc(C)cn1S(=O)(=O)c1cc(Br)ccc1OC	i	i	-8.9*	i	i	hERG ctr=i;KCNK9 inh-2=i;Kir2-1 patch inh=64%*
Cc1ccc(Cl)cc1N1CCN(Cc2nnnn2C2CCCCC2)CC1	i	i	0.33	-11*	i
SMILES	TMEM16A inh	KCNK9 inh-1	Kir21 inh	KCNK3 inh	ANO1 activ	others
C[C@H](CO)N1C[C@H](C)[C@@H](CN(C)C(=O)Nc2ccc3c(c2)OCO3)Oc2ccc(NC(=O)Nc3ccc4c(c3)OCO4)cc2C1=O	x	x	x	i	x
COC(=O)c1ccc(CO/N=C/c2cccc([N+](=O)[O-])c2)cc1	i	-6.7*	0.63	i	i
Cc1ccc(S(=O)(=O)NC(=O)c2ccc(-c3ccc(-c4ccccc4)cc3)o2)c(C)c1	100*	i	0.22	x	x
COC(=O)c1c(C)cc(C)c2c1CC(C)(C)C2=O	i	i	-1.6	i	i
CC(C)(C)c1ccc(Cn2nc(CC(=O)O)c3ccccc3c2=O)cc1	i	i	1.5	i	i
Cc1ccc(CNCC(O)(c2ccc(F)cc2)c2ccc(F)cc2)cc1	i	i	-4.1	i	i
c1ccc(CN(Cc2cccs2)C(c2cccs2)c2nnnn2C2CCCC2)cc1 (configuration not stated)	i	-7.5*	1.2	i	i
COc1ccc(CNCC(O)COc2ccc(C)cc2[N+](=O)[O-])cc1 (configuration not stated)	i	i	-8.7*	i	i	hERG ctr=i;KCNK9 inh-2=i;Kir2-1 patch inh=61%*
COc1ccc(Nc2nc(N3CCCC3)c3ccccc3n2)cc1	i	i	-11*	i	i	hERG ctr=i;KCNK9 inh-2=i;Kir2-1 patch inh=46%*
Cc1ccc(O)c(CNCCNCc2cc(C)ccc2O)c1	i	i	-6.1*	i	i	hERG ctr=i;KCNK9 inh-2=i;Kir2-1 patch inh=51%*
O=C(CSc1nnc(-c2ccc(F)cc2)o1)c1ccc2c(c1)OCCO2	i	i	0.11	i	i
CC1(C)C(=O)Nc2ccccc2N1C(=O)COC(=O)c1ccc(Cl)c(S(=O)(=O)NCc2ccccc2)c1	i	i	-1.5	i	i
COc1ccc(CN2CCC(C(=O)c3ccc(F)cc3)CC2)cc1	i	i	-8*	i	i	hERG ctr=58%*;KCNK9 inh-2=i;Kir2-1 patch inh=63%*
C/C(=N/NC(=O)CN1CCN(S(=O)(=O)c2ccc(C)cc2)CC1)c1ccco1	i	i	2.3	i	i
OCc1cc(C(O)CNCCCCCCOCCCCc2ccccc2)ccc1O (configuration not stated)	i	i	-5.3*	i	i	hERG ctr=i;KCNK9 inh-2=i;Kir2-1 patch inh=23%*
CCCN1CCC(=O)N(CCOc2ccccc2)CC1	i	i	-1.9	i	i
COc1ccc(CCNCC(O)COc2ccc(OC)cc2C(C)(C)C)cc1 (configuration not stated)	i	i	-6.2*	i	i	hERG ctr=61%*;KCNK9 inh-2=i;Kir2-1 patch inh=i
